KB-V1 MDR tox: qHTS assay for MDR1-selective chemotherapeutics: Primary screen using the drug-selected MDR subline cells KB-V1; KB-V1 MDR cells viability, CellTiter-Glo, 72 h; Potency, µM (doses to about 46.1 µM), most hits filed as cytotoxic; 3.4% of 400,000 active; AID 1347076, 2019; also: nearly all actives have a fitted effect of over 60% in size
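Following 72 h at 37 degrees C with compound, KB-V1 cell viability was read by CellTiter-Glo luminescence, medium being phenol-red-free DMEM plus 10% FBS; concentration-response parameters came from normalized, curve-fitted qHTS data.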
MCF10A rerep: A quantitative high throughput screen for small molecules that induce DNA re-replication in MCF 10a normal breast cells; MCF 10A DNA re-replication, Hoechst nuclear intensity, 48 h; Potency, µM (doses to about 46.1 µM), hits mostly activators; 2.9% of 350,000 active; also: nearly all actives have a fitted effect of over 50% in size
D3 ag: qHTS of D3 Dopamine Receptor Agonist: qHTS; D(3) dopamine receptor (Homo sapiens), P35462; D3R DiscoveRx beta-arrestin cells, luminescence, 90 min; max activation, %; 0.58% of 410,000 active; AID 652048, 2013; in the data active = max activation above about 30%
Target sequence (P35462 whole entry, looked up): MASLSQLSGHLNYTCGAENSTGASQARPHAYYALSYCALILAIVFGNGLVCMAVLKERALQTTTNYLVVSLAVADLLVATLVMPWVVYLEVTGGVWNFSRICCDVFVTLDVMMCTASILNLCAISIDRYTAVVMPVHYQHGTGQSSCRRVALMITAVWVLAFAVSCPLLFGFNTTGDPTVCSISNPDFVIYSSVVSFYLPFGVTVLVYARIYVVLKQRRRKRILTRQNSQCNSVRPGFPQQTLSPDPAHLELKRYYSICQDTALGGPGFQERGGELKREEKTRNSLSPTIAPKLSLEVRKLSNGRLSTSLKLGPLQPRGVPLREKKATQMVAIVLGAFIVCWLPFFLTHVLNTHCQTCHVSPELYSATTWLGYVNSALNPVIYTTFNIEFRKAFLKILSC
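Cells at 1500/well, incubated overnight, then treated with pinned compounds (dopamine as control) for 90 min at 37 degrees C. DiscoveRx reagent added for 30 - 60 minutes at room temperature; luminescence read.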
KB-3-1 tox: qHTS assay for MDR1-selective chemotherapeutics: Primary screen using the parental adenocarcinoma cell KB-3-1 | Potency, µM (doses to about 46.1 µM), usual class: cytotoxic | KB-3-1 viability, CellTiter-Glo ATP luminescence, 72 h | AID 1347075, 2019 | 1.4% of 400,000 active; also: nearly all actives have a fitted effect of over 60% in size
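Screening of KB-3-1 cells (DMEM, 10% FBS, phenol-red free) ran from lowest to highest compound concentration; after 72 h at 37 °C viability was read luminescently and curves fitted.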
SW480 rerep: A quantitative high throughput screen for small molecules that induce DNA re-replication in SW480 colon adenocarcinoma cells; SW480 DNA re-replication, Hoechst DNA content imaging, 48 h; Potency, µM (series often up to 46.1 µM), usual class: activators; 1.8% of 340,000 active; also: nearly all actives have a fitted effect of over 55% in size
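First, 250 cells per well were seeded. Next, compound or vehicle (23 nL) was pinned in, plates sat 48 hr at 37 C. Finally Hoechst was added for 40 min before fluorescence scanning.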
DRD3 antagonist: qHTS of D3 Dopamine Receptor Antagonist: qHTS; D(3) dopamine receptor (Homo sapiens), P35462; D3R cells, DiscoveRx beta-arrestin luminescence, antagonist mode; active compounds read low; max response, negative = inhibition, %; 2.5% of 360,000 active; AID 652054, 2013; in the data active = max response below about -50%; inconclusive = no clear call, values can overlap the other calls
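Cells plated overnight at 1500 cells/well, then exposed to library compounds with dopamine controls for 90 minutes at 37 degrees C. DiscoveRx reagent added for 30–60 minutes at room temperature; luminescence read, quantitative HTS format.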
A number is an active result; n = inactive; u = inconclusive; x = no result given; [ ] = remark or other dose. Shown are actives, neighbours in structure and some others; about 8.9% of the full set was active somewhere. Unless noted, calls follow the shape of the dose curve; as a rule, active = well fitted curve in the direction sought with a large enough effect; inconclusive = small, poorly fitted or top-dose-only effect, or another doubt; inactive = no such curve, though single readings can be large; an effect the other way counts as inactive or inconclusive.

SMILES	KB-V1 MDR tox	MCF10A rerep	D3 ag	KB-3-1 tox	SW480 rerep	DRD3 antagonist
CC1CCc2c(C(=O)NCC3CCCO3)csc2C1 (stereo unspecified)	n	n	n	n	n	n
CCOC(=O)c1cc(-c2ccccc2)n(-c2cccc(C(=O)N(CC)c3ccccc3)c2)c1C	n	x	n	n	x	x
COC(=O)c1[nH]c2c(c1C)C(=O)CC(c1ccc(OC)cc1)C2 (stereo unspecified)	n	n	n	n	n	n
CNC(=O)c1nnsc1S(=O)(=O)c1ccc(Cl)cc1	n	1.46µM	n	u	1.03µM	-110.0
COC(=O)c1oc2ccccc2c1NC(=O)c1ccccc1O	u	n	n	n	10.3µM	n
CCCCN1C(=O)C(=O)N(CC(=O)c2ccc3c(c2)CCCC3)C1=O	u	n	n	n	n	n
COc1cc(NC(C)CCCN)c2ncccc2c1 (stereo unspecified)	n	n	n	n	u	-68.5
COc1ccc2nc(SCC(=O)Nc3ccccc3C)[nH]c2c1	14.6µM	n	n	n	n	n
CCCCCCOC(=O)C[N+](C)(C)CCOC1CC2CCC1(C)C2(C)C (stereo unspecified)	n	u	n	n	n	n
Cc1cc(C)cc(-n2ccn(Cc3ccccc3C)c(=O)c2=O)c1	x	x	n	x	x	x
O=C(NC1CCN(Cc2ccccc2)CC1)c1ccccc1OCc1ccccc1	n	n	n	n	n	-99
CCc1nnc(N/N=C/c2ccccc2Cl)n1N	n	n	n	n	n	-63.2
Cc1cc(C)n(CC(=O)N/N=C/c2cc([N+](=O)[O-])ccc2O)n1	u	n	n	u	u	-56.3
COc1ccc(S(=O)(=O)N(C)C)cc1NC(=O)Cc1c[nH]c2ccccc12	n	n	n	n	3.7µM	n
CNC(=O)COC(=O)c1[nH]c(C)c(C(C)=O)c1C	n	n	n	n	n	-79
COc1cccc(NC(=O)c2oc3ccccc3c2NC(=O)c2cc3ccccc3o2)c1	n	x	n	n	x	x
COc1ccc(NC(=O)CN(c2cc(C)cc(C)c2)S(=O)(=O)c2c(C)noc2C)cc1Cl	n	x	n	n	x	x
CCCCCCCC(=O)N/N=C/c1ccc(Br)cc1	n	7.3µM	n	n	n	n
COc1ccc(C(CNC(=O)c2cccc(S(=O)(=O)Nc3ccccc3OC)c2)N2CCCC2)cc1 (stereo unspecified)	n	n	n	n	u	-65
COC(=O)c1ccccc1NC(=O)N1c2ccccc2CC1C (stereo unspecified)	23.1µM	u	n	n	n	n
CCN(CC)c1ccc(C2C(C(=O)Nc3ccccc3C)=C(C)Nc3ncnn32)cc1 (stereo unspecified)	n	x	n	n	x	x
CCOC(=O)c1oc2ccccc2c1NC(=O)c1ccccc1OC	u	u	50.3	n	u	n
Cc1ccc(CNc2ncnc3c2nnn3C)cc1	x	x	n	x	x	x
Cn1c2ccccc2c2cc(/C=N/NC(=O)c3cc(O)ccc3O)ccc21	n	3.66µM	n	n	n	n
Cn1c(=O)cc(SCC(=O)N2CCN(c3ccc(F)cc3)CC2)c2ccc(Cl)cc21	n	x	n	n	x	x
SMILES	KB-V1 MDR tox	MCF10A rerep	D3 ag	KB-3-1 tox	SW480 rerep	DRD3 antagonist
O=C(c1cc2ccccc2o1)N1CCN(S(=O)(=O)c2ccccc2)CC1	n	n	n	n	u	n
CC(=O)c1c(C)[nH]c(C(=O)OCc2ccc(Br)cc2)c1C	6.5µM	n	n	u	n	n
CCOc1cc(CN2CCCCC2)ccc1OC	n	n	n	n	n	n
CC(C)(C)CC(=O)NC(=S)NCCc1ccccc1	n	u	n	n	10.3µM	u
Cc1ccc(C(=O)N/C(=C/c2cccc([N+](=O)[O-])c2)C(=O)NC(C)C)cc1	n	n	n	n	n	n
CCN1CC2=C(OC(N)=C(C#N)C2c2ccccc2)/C(=C\c2ccccc2)C1 (stereo unspecified)	n	23.1µM	n	u	u	n
Cc1ccccc1OCC(=O)Nc1ccc(-c2nc3ccccc3o2)cc1	n	x	n	n	x	x
O=C(COc1ccc(-n2cnnn2)cc1)NC1CCCCC1	u	n	n	n	n	-65.1
CCCS(=O)(=O)NC(=O)C1(C)CCN(C(=O)Cc2ccc(OC)cc2)C1 (stereo unspecified)	n	x	n	n	x	n
Cc1ccc(CN2CCSc3ccc(C(=O)N4CCN(c5cccc(C)c5C)CC4)cc32)cc1	u	x	n	n	x	x
Cc1cc(C(=O)N2CCC2(C)C(=O)O)nn1C(C)(C)C (stereo unspecified)	n	x	n	n	x	n
O=[N+]([O-])c1cc(S(=O)(=O)C(F)(F)F)ccc1Sc1nc2ccccc2[nH]1	n	3.7µM	n	u	u	n
COc1ccccc1N(CC(=O)N/N=C(\C)c1cccc(Br)c1)S(C)(=O)=O	21µM	n	n	n	n	n
Cc1cc(C(C)(C)C)ccc1OCCn1ccnc1	u	u	n	n	n	-64
C=CCN1CCN(C(c2ccccc2)c2nnnn2CCC(C)C)CC1 (stereo unspecified)	n	n	n	u	u	-82.2
Cc1ccc2nc(NC(=O)C3CCN(S(=O)(=O)c4cc([N+](=O)[O-])ccc4Cl)CC3)sc2c1	u	n	n	u	u	n
Cc1ccc(Cl)cc1N1CCN(S(=O)(=O)c2ccc3oc(=O)c4ncn(C)c4c3c2)CC1	n	x	n	n	x	x
CCCc1nc2ccccc2c(=O)n1/N=C/c1c(C)[nH]n(-c2ccc(C)cc2)c1=O	16µM	n	n	8.2µM	u	u
COc1ccc(C(=O)NCCn2cc(SCC(=O)Nc3ccc(F)cc3)c3ccccc32)cc1	u	x	n	u	x	x
O=S(=O)(c1ccc2[nH]c3c(c2c1)CCCCC3)N1CCN(c2cccc(Cl)c2)CC1	n	x	n	n	x	x
Cc1ccccc1Nc1c(-c2ccco2)nc2c(C)cccn12	n	x	n	n	x	x
CCn1c(=O)c(C(=O)NCCN2CCCCC2)c(O)c2ccccc21	n	n	n	u	n	-92.5
CCc1ccc(S(=O)(=O)Nc2cccc(-c3ccc(N4CCC(C)CC4)nn3)c2)s1	u	x	n	u	x	x
O=C(NC1CCCCCCC1)c1cc(COc2ccc3ncccc3c2)on1	1.8µM	n	n	2.6µM	n	n
CCOC(=O)/C(=C\C=C\c1ccccc1)NC(=O)c1ccccc1	4.61µM	n	n	n	n	n

Source: PubChem (National Center for Advancing Translational Sciences (NCATS))
